Experimental findings from ChEMBL document CHEMBL1201862, “PubChem BioAssay data set” (2004) are described below.

Molecules are shown by their SMILES. Only a part of the results of these assays is listed, not drawn at random.

This test has as its target T1, Protein RecA (Mycobacterium tuberculosis) (UniProt P9WHJ3).
T1 sequence (whole entry): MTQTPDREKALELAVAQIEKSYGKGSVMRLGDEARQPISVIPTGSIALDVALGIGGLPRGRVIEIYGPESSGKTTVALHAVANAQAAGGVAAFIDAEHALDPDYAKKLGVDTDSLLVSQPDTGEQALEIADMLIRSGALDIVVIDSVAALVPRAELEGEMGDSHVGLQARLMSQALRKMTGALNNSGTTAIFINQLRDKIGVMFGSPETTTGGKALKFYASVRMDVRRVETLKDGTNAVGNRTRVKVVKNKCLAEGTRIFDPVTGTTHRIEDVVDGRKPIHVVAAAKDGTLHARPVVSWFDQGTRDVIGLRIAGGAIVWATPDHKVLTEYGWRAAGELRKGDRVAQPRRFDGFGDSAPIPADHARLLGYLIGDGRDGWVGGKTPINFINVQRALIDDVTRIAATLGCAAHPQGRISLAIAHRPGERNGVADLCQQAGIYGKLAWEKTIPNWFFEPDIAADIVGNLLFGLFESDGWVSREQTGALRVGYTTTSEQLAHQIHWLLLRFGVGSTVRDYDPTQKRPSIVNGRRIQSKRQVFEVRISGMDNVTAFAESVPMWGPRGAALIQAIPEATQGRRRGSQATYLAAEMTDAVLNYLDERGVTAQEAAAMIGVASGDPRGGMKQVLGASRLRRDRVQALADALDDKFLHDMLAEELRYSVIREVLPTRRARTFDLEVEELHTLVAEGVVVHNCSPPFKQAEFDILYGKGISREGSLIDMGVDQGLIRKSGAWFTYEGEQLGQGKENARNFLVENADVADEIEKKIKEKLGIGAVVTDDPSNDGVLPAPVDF
The experiment in a line: M. tuberculosis H37Rv growth inhibition, dose response, strain H37Rv (AID 489010).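 Also: whole Mycobacterium tuberculosis cells grown in culture and not purified RecA protein.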 Type of test: functional.
As to `Cc1ccc(C)c(Sc2ccc(NC(=O)CCl)cc2)c1`, the IC90 is > 100 µM (active).

In the case of `COc1ccc2nc(C)cc(Sc3nc4ccccc4s3)c2c1`, the concentration for an effect of 90% (IC90) is > 100 µM (active). For `CN1C(=O)C(=C2CC(c3ccccc3)N(C(=O)CCl)N2)C(=O)N(C)C1=O` (centres undefined), the IC90 was > 100 µM (active). For `C=CCOc1ccccc1CN(C(=O)CCl)c1ccc2c(c1)OCO2` the value was 8.42 µM (active); for `Cc1ccc(C(=O)OCn2ncc(Cl)c(Cl)c2=O)cc1`, > 100 µM (active).

As for `COc1cc2c(cc1OC)C(c1cc(Br)ccc1F)N(C(=O)CCl)CC2` (centres undefined), the IC90 is 12.1 µM (active).

Consider `Cc1ccc(C(=O)Oc2ccc([N+](=O)[O-])cc2)cc1S(=O)(=O)N1CCCCCC1`, for which the 90% effect concentration (IC90) is > 100 µM (active). For `Cc1nn(-c2ccccc2)c(Cl)c1CN(C(=O)CCl)c1cccc2ccccc12` the value was 35.5 µM (active); for `COc1ccc(N(C(=O)CCl)C(C(=O)NCCc2ccccc2)c2cccs2)cc1` (centres undefined), 22.9 µM (active); for `O=C(CCl)N(c1ccc(Cl)cc1)c1c[nH]c2ccccc12`, 4.5 µM (active). Turning to `Cc1cc(C)cc(Cn2ncc(Cl)c(Cl)c2=O)c1`, the IC90 is 25.7 µM (active). With `CC(=O)n1cc(N(C(=O)CCl)c2ccc([N+](=O)[O-])cc2)c2ccccc21`, the IC90 was 8.94 µM (active).

Regarding `Cc1ccc(Sc2ccc(NC(=O)CCl)cc2)c(C)c1`, the IC90 is 66.3 µM (active). As to `CCC(C)[C@@H](NC(=O)OC(C)(C)C)c1nnc(S(=O)(=O)Cc2cccc(C)c2)o1` (some centres undefined), the IC90 is > 100 µM (active). Consider `O=C(CCl)N1c2ccccc2OCC1c1ccccc1` (centres undefined), for which the IC90 was 4.03 µM (active). For the compound `CCn1nc(/C=C/c2ccccc2)nc2c(=O)n(C)c(=O)nc1-2`, the IC90 was 15.4 µM (active). In the case of `Cc1oc2c(c1C(=O)NCc1cccnc1)C(=O)c1ccccc1C2=O`, the IC90 is < 0.2 µM (active). As for `Cn1nc(-c2ccc(Cl)cc2)nc2c(=O)n(C)c(=O)nc1-2`, the IC90 is 20 µM (active). On to `Cc1ccc2c(c1)c1c3n2CCN(C(=O)CCl)C3CCC1` (centres undefined), for which the IC90 was 8.43 µM (active). Regarding `O=C(OCn1ncc(Cl)c(Cl)c1=O)c1ccccc1Cl`, the IC90 was > 100 µM (active).

On to `O=C(CCl)Nc1cn(-c2ccccc2)nc1-c1ccc(F)cc1`, for which the IC90 was 49.8 µM (active).

For the compound `CC(C)c1nnc(NC(=O)c2nc(S(=O)(=O)Cc3ccc(F)cc3)ncc2Cl)s1`, the IC90 was > 100 µM (active). On to `Cc1ccc(N(NC(=O)C(O)(c2ccccc2)c2ccccc2)C(=O)CCl)cc1`, for which the IC90 is 27.4 µM (active). `O=C(NC1=C(NC2CCS(=O)(=O)C2)C(=O)c2ccccc2C1=O)c1ccccc1` (centres undefined): the IC90 is > 100 µM (active). Next, `COc1cc(NCCCCCCCN)c2ncccc2c1`: 57.8 µM (active); `CCN(CC)CCNC(=O)c1ccc2c(c1NCCO)C(=O)c1ccccc1C2=O`: > 100 µM (active); `Cc1ccccc1-n1ncc2c([N+](=O)[O-])cc([N+](=O)[O-])cc21`: 2.16 µM (active). For `CSc1nnc(NC(=O)c2nc(S(=O)(=O)Cc3cccc(C)c3)ncc2Cl)s1` the value was 44.7 µM (active); for `Cc1cccc(Cn2nnc3c2C(=O)c2ccccc2C3=O)c1`, 52.6 µM (active); for `Cc1ccc(Sc2ccc(NC(=O)CCl)cc2)cc1C`, 52.4 µM (active). For the compound `CN(C1=C(NC(=O)c2ccccc2)C(=O)c2ccccc2C1=O)C1CCS(=O)(=O)C1` (centres undefined), the IC90 was > 100 µM (active). `O=C1NC(=S)N(C2CCCCC2)C(=O)/C1=C/NNC(=O)c1ccccc1O`: the IC90 was > 100 µM (active). For `Cc1oc2c(c1C(=O)N1CCOCC1)C(=O)c1ccccc1C2=O` the value was 35.2 µM (active); for `O=C(OCn1ncc(Cl)c(Cl)c1=O)c1cccc(C(F)(F)F)c1`, > 100 µM (active).
